This is an account of results in PubChem BioAssay.

Inconclusive results are not listed. Calls of active or inactive are those of the source.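 Rule for the calls, unless noted: active = efflux inhibition above 0.42, the validation set average plus 4 SD; inconclusive = no clear call, values can overlap the other calls; inactive = the rest.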

The nature of assay [1]: rapamycin-like changes in RPL19A-GFP expression – cell-based, S. cerevisiae, multiplex flow cytometry, primary screen (AID 1862; in the data active = percent of DMSO control GFP below about 86%;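 note: lower values mimic rapamycin by blocking the RPL19A rise seen in DMSO cells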). To be noted: S. cerevisiae RPL19A-GFP strain, flow cytometry fluorescence, 3 h; at 10 µM; stronger effect = lower value.
Assay [2] in a line: TOR pathway GLN3 branch reporter MEP2-GFP changes – S. cerevisiae, multiplex flow cytometry, primary screen (AID 1867;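 active = GFP response, as percent of the DMSO control, above the screen-wide mean plus 3 SD, about 139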;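 note: median GFP channel fluorescence of barcode-gated MEP2-GFP cells measured by flow cytometry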). To be noted: S. cerevisiae MEP2-GFP strain, 3 h, at 10 µM, stronger effect = higher value, 100% means same as DMSO wells. (In general: In flow cytometry, cells or beads pass a laser one at a time.)
Assay [3] in a line: TOR pathway RTG branch CIT2 reporter changes – S. cerevisiae, GFP fusion, multiplex flow cytometry, primary screen (AID 1870;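 active = percent response above a set limit, the screen-wide mean plus 3 SD, cut at about 130% in these data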;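 note: barcoded CIT2-GFP strain pooled with four other GFP strains with rapamycin as positive control; median GFP fluorescence per well over plate mean of DMSO wells so 100% = DMSO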). The conditions noted are these: S. cerevisiae CIT2-GFP expression, 3 h, at 10 µM, stronger effect = higher value.
Assay [4] can be described thus: TOR pathway LAP4-GFP level changes – S. cerevisiae, multiplex flow cytometry, primary screen (AID 1873;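 active = GFP signal, as percent of the solvent control, above the screen mean plus 3 SD, about 149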). To be noted: S. cerevisiae LAP4-GFP expression, 3 h, at 10 µM, stronger effect = higher value.
Assay [5] is described as follows: yeast AGP1-GFP level changes, GLN3 branch – cell-based, multiplex flow cytometry, S. cerevisiae, primary screen (AID 1887;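 active = GFP signal above the screen-wide mean plus 3 SD, that is over about 124.5% of the solvent control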;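 note: AGP1-GFP fusion strain of S. cerevisiae within a five-strain barcoded multiplex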). To be noted: 3 h, at 10 µM, stronger effect = higher value.
Assay [6] can be described thus: reduced mouse 2C T cell binding to pMHC/ICAM-1 vesicles – MLPCN validation set, flow cytometry, LFA-1/ICAM-1 modulator project, pilot screen (AID 2523;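 active = response below a set limit, under 55% cells CD8-positive and vesicle-bound, and CD8 cells' 90th-percentile brightness under 279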;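 for vesicle binding response: mean PE anti-B7-1 fluorescence of CD8+ cells relative to row control; 100% = QL9-loaded vesicles with DMSO vehicle in the same plate row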). To be noted: 2C mouse CD8+ T cells, at 7 µM, stronger effect = lower value; double positive events: measured here: CD8+/vesicle+ event percentage.
Assay [7] has as its target Integrin beta-1 (Homo sapiens) + Integrin alpha-4 (Homo sapiens) (UniProt P13612+P05556). Briefly: alpha4beta1 integrin LIBS antibody binding reduction – U937 cells, HUTS-21 mAb, flow cytometry, validation set, VLA-4 allosteric modulator project, pilot screen (AID 2674;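 active = inhibition above 50%, about 3 SD of the validation set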;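 note: antibody binding induced by the VLA-4 ligand LDV present at three times its Kd; 0% = LDV ligand with antibody and no compound and 100% = antibody without LDV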). To be noted: HUTS-21 LIBS mAb binding, at 6.7 µM, stronger effect = higher value, binding induced by LDV ligand.

Assay [8] can be described thus: calorie-restriction mimetic ROS inhibitors, yeast – validation compound set, pilot screen (AID 2706;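 active = superoxide response below 65% of plate, a cut near 3 SD across the whole screen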;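 note: yeast exposed to compound for one week at 30 degrees C before staining; 100% = mean of all compound wells on the same plate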). The conditions noted are these: S. cerevisiae aging, superoxide DHE fluorescence; at 10 µM; stronger effect = lower value.
In assay [9] the target is Beta-adrenergic receptor kinase 1 (Homo sapiens) (UniProt P25098). Put plainly: GRK2 binders displacing RNA aptamer, biochemical, validation, human GRK2, bead flow cytometry (AID 488806;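 active = aptamer binding inhibition above 30%, about 3 SD of noise from non-fluorescent compounds; inactive = inhibition at or below 30%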). To be noted: bead-bound GRK2, FAM-aptamer displacement, at 10 µM, stronger effect = higher value.
Sequence of Beta-adrenergic receptor kinase 1 (Homo sapiens) (P25098 whole entry, looked up): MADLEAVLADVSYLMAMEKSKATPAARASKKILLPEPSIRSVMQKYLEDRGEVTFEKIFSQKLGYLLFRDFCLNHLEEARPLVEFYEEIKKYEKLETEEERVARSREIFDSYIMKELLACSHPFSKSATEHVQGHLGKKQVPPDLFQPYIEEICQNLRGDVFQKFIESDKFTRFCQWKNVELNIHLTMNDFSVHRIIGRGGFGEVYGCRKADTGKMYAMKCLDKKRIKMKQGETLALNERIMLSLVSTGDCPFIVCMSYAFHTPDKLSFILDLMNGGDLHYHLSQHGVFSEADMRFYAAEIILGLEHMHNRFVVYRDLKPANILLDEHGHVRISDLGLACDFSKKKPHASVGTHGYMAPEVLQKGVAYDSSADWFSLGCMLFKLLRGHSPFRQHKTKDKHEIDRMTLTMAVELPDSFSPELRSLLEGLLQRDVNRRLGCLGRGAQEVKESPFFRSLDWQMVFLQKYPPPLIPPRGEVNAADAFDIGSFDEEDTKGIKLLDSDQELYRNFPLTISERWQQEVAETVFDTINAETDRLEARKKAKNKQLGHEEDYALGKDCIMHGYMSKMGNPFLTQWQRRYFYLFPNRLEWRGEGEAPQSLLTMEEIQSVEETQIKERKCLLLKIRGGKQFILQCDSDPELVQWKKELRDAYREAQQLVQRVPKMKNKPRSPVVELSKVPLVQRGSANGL
For assay [10], the target named is Beta-2 adrenergic receptor (Homo sapiens) (UniProt P07550). Briefly: agonist-induced loss of surface beta2AR – cell-based, FAP fluorogen, flow cytometry, validation set, pilot screen (AID 504459;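 active = percent response above 42, roughly 3 SD of non-fluorescent test compounds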;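 note: agonist-driven loss of surface beta2AR via internalization measured by FAP dye flow cytometry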). To be noted: Am2.2-beta2AR cells, at 10 µM, stronger effect = higher value.
Sequence of Beta-2 adrenergic receptor (Homo sapiens) (P07550 whole entry, looked up): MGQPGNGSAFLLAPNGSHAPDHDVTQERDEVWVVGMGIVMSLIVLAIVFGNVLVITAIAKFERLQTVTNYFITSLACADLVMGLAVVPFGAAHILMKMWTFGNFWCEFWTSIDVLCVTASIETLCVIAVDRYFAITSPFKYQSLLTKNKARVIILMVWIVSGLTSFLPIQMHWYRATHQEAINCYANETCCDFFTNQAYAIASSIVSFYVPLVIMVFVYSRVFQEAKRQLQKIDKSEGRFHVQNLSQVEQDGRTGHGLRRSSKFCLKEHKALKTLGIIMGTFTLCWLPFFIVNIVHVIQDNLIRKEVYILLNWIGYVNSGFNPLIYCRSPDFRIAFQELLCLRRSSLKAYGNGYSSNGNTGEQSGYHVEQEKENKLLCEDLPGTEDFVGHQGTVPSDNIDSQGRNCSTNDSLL
The target in assay [11] is AP-2 complex subunit beta (Homo sapiens) (UniProt P63010). Briefly: beta-arrestin/AP2 interaction blockers – biochemical, validation set, GST-AP2 beads, flow cytometry, pilot screen (AID 504541;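 active = inhibition above 54%, about 3 SD of non-fluorescent compounds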;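 note: AP2 carries R879A mutation and is captured from E. coli lysate; bead-bound FITC arrestin peptide fluorescence measuring arrestin peptide binding to AP2; 0% = DMSO wells and 100% = excess unlabeled arrestin peptide control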). To be noted: FITC arrestin peptide, at 10 µM, stronger effect = higher value, AP2 beta2 appendage fragment, R879A mutant.
Sequence of AP-2 complex subunit beta (Homo sapiens) (P63010 whole entry, looked up, the tested form may be a part, one chain of several): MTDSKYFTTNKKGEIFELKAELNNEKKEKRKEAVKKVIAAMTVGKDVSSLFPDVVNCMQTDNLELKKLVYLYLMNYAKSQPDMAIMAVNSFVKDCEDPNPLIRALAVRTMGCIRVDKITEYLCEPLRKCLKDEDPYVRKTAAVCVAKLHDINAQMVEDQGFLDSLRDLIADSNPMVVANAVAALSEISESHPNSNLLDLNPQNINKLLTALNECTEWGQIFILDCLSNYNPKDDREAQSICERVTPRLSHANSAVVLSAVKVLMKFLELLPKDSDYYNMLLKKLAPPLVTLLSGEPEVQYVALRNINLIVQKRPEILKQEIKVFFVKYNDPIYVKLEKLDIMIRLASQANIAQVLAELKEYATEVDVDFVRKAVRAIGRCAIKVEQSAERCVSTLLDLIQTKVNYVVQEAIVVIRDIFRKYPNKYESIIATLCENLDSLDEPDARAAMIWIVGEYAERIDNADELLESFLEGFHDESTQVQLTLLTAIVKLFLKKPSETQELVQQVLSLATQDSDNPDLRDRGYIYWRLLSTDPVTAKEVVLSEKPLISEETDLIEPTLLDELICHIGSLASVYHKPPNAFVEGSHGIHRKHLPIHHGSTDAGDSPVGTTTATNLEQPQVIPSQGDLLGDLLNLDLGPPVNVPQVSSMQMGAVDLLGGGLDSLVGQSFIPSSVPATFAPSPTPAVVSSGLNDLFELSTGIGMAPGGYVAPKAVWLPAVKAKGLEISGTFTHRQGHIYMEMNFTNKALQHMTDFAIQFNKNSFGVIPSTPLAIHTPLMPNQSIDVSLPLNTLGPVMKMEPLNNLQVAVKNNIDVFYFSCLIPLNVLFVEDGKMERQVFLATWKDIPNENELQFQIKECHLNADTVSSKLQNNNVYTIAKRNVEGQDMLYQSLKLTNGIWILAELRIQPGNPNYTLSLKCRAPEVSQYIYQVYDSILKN
Assay [12] can be described thus: cytosolic pH regulators acting via V-ATPase – S. cerevisiae, pHLuorin, HTS validation (AID 504600; in the data active = response above about 15%;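 note: plate controls were DMSO for no effect and reference compound for full effect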). The conditions noted are these: V-ATPase proton transport, at 10 µM, stronger effect = higher value.
Assay [13] has as its system anti-desmoglein-3 scFv antibody binding to human DSG3. Briefly: blockers of pathogenic pemphigus antibody–desmoglein-3 binding – biochemical, validation compound set, bead-based, flow cytometry, pilot screen (AID 588368;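 active = binding below the plate cutoff, the plate median minus 3 SD, with a reading above zero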;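 note: signal is the median channel fluorescence of bead-bound GFP antibody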). To be noted: Protein G beads, DSG3-Fc, scFv-GFP binding, at 10 µM, stronger effect = lower value.
The nature of assay [14]: Nile Red efflux blockade in pump-expressing yeast – validation compound set, multiplex, phenotypic, pilot screen (AID 588506).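 Note: Nile Red retained in cells so higher fluorescence means more efflux inhibition; 0 = negative control wells and 1 = enniatin B 25 µM full block.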 The conditions noted are these: S. cerevisiae pump-expressing triplex, Nile Red efflux flow cytometry; at 10 µM; stronger effect = higher value; the pumps come from Candida albicans.
The target of assay [15] is ATP-binding cassette sub-family B member 6 (Homo sapiens) (UniProt Q9NP58). Briefly: blockers of ABCB6-driven porphyrin uptake – K562-ABCB6 cells, flow cytometry, validation set, pilot screen (AID 588550;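 active = inhibition above the screen-wide mean plus 3 SD, about 51%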;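 note: 0% = DMSO wells and 100% = benzethonium chloride 70 µM positive control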). The conditions noted are these: K562-ABCB6 porphyrin accumulation, 1 h, at 10 µM, stronger effect = higher value.
Sequence of ATP-binding cassette sub-family B member 6 (Homo sapiens) (Q9NP58 whole entry, looked up): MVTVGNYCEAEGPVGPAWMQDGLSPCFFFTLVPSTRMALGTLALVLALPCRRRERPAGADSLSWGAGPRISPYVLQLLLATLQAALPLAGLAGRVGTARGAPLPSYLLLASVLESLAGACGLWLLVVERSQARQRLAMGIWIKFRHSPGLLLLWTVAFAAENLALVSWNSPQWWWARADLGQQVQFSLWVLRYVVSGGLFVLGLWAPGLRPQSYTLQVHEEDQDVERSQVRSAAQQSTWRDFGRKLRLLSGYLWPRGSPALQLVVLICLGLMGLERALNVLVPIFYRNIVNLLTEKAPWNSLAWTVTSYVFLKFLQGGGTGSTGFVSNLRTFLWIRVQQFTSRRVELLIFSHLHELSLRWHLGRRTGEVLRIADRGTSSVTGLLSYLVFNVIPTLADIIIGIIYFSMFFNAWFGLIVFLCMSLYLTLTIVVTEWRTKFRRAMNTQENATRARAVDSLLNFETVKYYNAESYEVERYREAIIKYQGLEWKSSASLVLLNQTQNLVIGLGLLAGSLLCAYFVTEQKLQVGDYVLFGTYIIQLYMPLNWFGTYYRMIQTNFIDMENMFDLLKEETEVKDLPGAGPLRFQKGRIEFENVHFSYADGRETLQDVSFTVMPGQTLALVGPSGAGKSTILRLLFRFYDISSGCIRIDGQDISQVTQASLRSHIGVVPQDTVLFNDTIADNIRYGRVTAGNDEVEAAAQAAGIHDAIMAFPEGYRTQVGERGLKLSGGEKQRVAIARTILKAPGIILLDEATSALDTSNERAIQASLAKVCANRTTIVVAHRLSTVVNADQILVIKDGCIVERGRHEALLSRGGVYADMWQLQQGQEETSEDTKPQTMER
Assay [16] is described as follows: AML differentiation inducers, ER-HoxA9 marrow cells – cell-based, GFP/MAC1 double positive, flow cytometry, validation set, primary screen (AID 588685;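 active = differentiation response of at least 50%, scaled between solvent and reference control, from cells with both markers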;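 note: compound exposure lasts four days before antibody staining and flow analysis; 0% = DMSO wells and 100% = 5 µM fulvestrant positive control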). The conditions noted are these: stronger effect = higher value, normalized: vehicle 0, fulvestrant 100.

Sequence of Integrin beta-1 (Homo sapiens) + Integrin alpha-4 (Homo sapiens) (P05556 whole entry, looked up): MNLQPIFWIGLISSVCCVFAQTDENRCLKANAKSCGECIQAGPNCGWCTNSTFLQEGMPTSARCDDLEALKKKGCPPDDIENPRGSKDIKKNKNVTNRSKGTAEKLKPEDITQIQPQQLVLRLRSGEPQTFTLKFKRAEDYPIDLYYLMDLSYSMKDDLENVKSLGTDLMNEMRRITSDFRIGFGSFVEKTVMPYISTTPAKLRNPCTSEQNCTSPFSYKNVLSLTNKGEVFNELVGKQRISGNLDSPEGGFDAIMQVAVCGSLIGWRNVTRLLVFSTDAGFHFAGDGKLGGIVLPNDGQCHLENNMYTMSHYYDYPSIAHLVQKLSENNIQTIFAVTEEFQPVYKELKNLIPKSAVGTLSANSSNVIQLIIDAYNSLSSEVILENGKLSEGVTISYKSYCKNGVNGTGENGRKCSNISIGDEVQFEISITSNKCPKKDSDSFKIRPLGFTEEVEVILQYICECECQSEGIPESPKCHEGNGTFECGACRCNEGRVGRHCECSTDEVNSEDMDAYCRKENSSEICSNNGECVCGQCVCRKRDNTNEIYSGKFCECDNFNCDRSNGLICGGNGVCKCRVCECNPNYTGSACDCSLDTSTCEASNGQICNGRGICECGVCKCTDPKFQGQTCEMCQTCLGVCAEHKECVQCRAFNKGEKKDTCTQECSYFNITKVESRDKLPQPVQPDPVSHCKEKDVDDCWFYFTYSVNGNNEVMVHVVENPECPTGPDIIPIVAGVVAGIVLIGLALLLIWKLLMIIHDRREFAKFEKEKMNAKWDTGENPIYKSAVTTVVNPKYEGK
Sequence of Integrin beta-1 (Homo sapiens) + Integrin alpha-4 (Homo sapiens) (P13612 whole entry, looked up): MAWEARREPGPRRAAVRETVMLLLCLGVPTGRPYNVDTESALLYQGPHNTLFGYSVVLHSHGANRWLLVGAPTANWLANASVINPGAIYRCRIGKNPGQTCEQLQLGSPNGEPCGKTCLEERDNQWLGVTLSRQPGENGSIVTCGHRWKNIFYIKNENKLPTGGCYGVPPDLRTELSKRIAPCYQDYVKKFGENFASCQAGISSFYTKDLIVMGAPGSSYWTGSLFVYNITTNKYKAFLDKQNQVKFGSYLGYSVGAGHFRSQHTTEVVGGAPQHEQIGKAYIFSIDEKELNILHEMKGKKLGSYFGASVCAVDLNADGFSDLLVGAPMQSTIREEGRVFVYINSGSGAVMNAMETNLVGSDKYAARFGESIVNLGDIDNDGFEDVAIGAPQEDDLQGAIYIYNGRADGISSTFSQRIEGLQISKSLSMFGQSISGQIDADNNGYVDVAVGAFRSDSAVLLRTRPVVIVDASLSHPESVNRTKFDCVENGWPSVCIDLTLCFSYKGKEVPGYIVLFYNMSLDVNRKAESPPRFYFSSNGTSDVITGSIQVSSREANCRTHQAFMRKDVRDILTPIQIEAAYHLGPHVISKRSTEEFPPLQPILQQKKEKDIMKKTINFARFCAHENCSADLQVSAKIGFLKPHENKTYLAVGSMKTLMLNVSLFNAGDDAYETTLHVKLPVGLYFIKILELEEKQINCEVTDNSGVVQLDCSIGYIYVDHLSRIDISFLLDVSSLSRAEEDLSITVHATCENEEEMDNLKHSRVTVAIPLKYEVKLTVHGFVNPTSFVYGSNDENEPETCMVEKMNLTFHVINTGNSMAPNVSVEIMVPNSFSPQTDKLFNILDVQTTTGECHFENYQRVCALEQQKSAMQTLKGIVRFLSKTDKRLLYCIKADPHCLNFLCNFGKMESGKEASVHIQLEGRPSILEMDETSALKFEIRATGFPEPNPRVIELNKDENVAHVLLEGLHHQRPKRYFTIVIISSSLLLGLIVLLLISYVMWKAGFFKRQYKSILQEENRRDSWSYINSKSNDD

Regarding `CCC(C)NCCOc1ccccc1C` (stereo not given), the percent of DMSO control GFP in assay [1] is 104% (inactive). Besides, the GFP response vs DMSO is 101% (inactive) in [2] and 97% (inactive) in assay [4]. In [3], the percent response of DMSO control is 105% (inactive). Besides, the GFP response, % of DMSO in [5] is 108% (inactive). The double positive events in [6] came to 61.2%. In addition, the vesicle binding response in assay [6] is 115% (inactive). Moreover, the inhibition – broadly, the drop in the measured response relative to a control, in per cent – in assay [7] was 5.61% (inactive); in assay [11], 29% (inactive); in assay [15], 12% (inactive). The superoxide response (% of plate) in assay [8] is 104% (inactive). Besides, the aptamer binding inhibition in [9] was -4% (inactive). The results for the response in assay [10] and in assay [12] were -6.41% (inactive) and -2.79% (inactive), respectively. In addition, in assay [13], the binding (% of control) is 96.8% (inactive). The efflux inhibition (fraction of control) in assay [14] is -0.61 (inactive). For the same compound, in [16], the differentiation response was -16.3% (inactive).
`Cc1ccc2nc(NC3=NC(CC(=O)O)C(=O)N3)nc(C)c2c1` (stereo not given): the percent of DMSO control GFP in assay [1] is 105% (inactive). Moreover, the results for the GFP response vs DMSO in assay [2] and in assay [4] were 100% (inactive) and 93.3% (inactive), respectively. The percent response of DMSO control in assay [3] was 106% (inactive). In addition, in [5], the GFP response, % of DMSO is 106% (inactive). The same compound registered a double positive events in [6] of 65.9%. Moreover, in assay [6], the vesicle binding response was 214% (inactive). For the same compound, the inhibition in [7] is 0.58% (inactive); in assay [11], 8.29% (inactive); in assay [15], 6% (inactive). In addition, the superoxide response (% of plate) in assay [8] is 96.2% (inactive). Also, the aptamer binding inhibition in assay [9] is 2% (inactive). Moreover, the response in assay [10] was -2.27% (inactive); in assay [12], 2.1% (inactive). The binding (% of control) in assay [13] is 96.1% (inactive). Moreover, the efflux inhibition (fraction of control) in assay [14] is 0.36 (inactive). The differentiation response in [16] was 9.04% (inactive).
With `CCOc1ccc2nc(S(N)(=O)=O)sc2c1`, the percent of DMSO control GFP in assay [1] was 101% (inactive). Besides, the figures for the GFP response vs DMSO in assay [2] and in assay [4] were 104% (inactive) and 100% (inactive), respectively. Besides, the percent response of DMSO control in [3] is 99.7% (inactive). The GFP response, % of DMSO in assay [5] is 103% (inactive). Further, the double positive events in assay [6] came out at 55.1%. Moreover, the vesicle binding response in assay [6] is 103% (inactive). In addition, the inhibition was 0.25% (inactive) in assay [7], -2.81% (inactive) in [11] and 7% (inactive) in assay [15]. Moreover, in assay [8], the superoxide response (% of plate) was 102% (inactive). In assay [9], the aptamer binding inhibition is 5% (inactive). Besides, the response in [10] is 3.56% (inactive); in assay [12], -4.65% (inactive). Also, the binding (% of control) in assay [13] is 101% (inactive). Further, in assay [14], the efflux inhibition (fraction of control) was -0.29 (inactive). The differentiation response in assay [16] is -13.3% (inactive).
For the compound `CC(C)=CC/C=C1\CCC(C(=O)O)C(C(=O)O)C1` (stereo not given), the percent of DMSO control GFP in assay [1] is 89.5% (inactive). In addition, the GFP response vs DMSO was 123% (inactive) in [2] and 81.4% (inactive) in assay [4]. Moreover, in assay [3], the percent response of DMSO control was 95.2% (inactive). In addition, the GFP response, % of DMSO in assay [5] is 87.5% (inactive). The double positive events in [6] was 63.2%. For the same compound, the vesicle binding response in assay [6] is 160% (inactive). The results for the inhibition in assay [7], in assay [11] and in assay [15] were -14.9% (inactive), -6.38% (inactive) and 14% (inactive), respectively. The superoxide response (% of plate) in [8] is 91.6% (inactive). Also, the aptamer binding inhibition in [9] is 6% (inactive). Further, the figures for the response in assay [10] and in assay [12] were -0.75% (inactive) and 1.64% (inactive), respectively. Besides, in assay [13], the binding (% of control) is 103% (inactive). Also, the efflux inhibition (fraction of control) in assay [14] is -0.35 (inactive). Further, the differentiation response in assay [16] is -2.46% (inactive).
In the case of `Cc1ccc(CN2CCN(Cc3cn[nH]c3C3CCCCC3)CC2CCO)cc1` (stereo not given), the percent of DMSO control GFP in [1] is 102% (inactive). The GFP response vs DMSO in [2] is 103% (inactive); in assay [4], 106% (inactive). Moreover, the percent response of DMSO control in [3] is 97.7% (inactive). Moreover, in [5], the GFP response, % of DMSO is 122% (inactive). The same compound registered a double positive events in assay [6] of 58.2%. In assay [6], the vesicle binding response is 264% (inactive). Also, the inhibition is 21% (inactive) in assay [7], 7.73% (inactive) in assay [11] and 8% (inactive) in assay [15]. The superoxide response (% of plate) in assay [8] is 87.9% (inactive). The aptamer binding inhibition in [9] was 0% (inactive). Further, the values for the response in [10] and in assay [12] were -22.7% (inactive) and -2.29% (inactive), respectively. Moreover, in [13], the binding (% of control) was 103% (inactive). Further, the efflux inhibition (fraction of control) in assay [14] is 0.08 (inactive). Further, in [16], the differentiation response was -5.97% (inactive).
